{"source": "PubChem BioAssay (NCI)", "note": "Values joined by “and” are separate entries in the source; they are usually repeats but may differ in a detail not shown here. Identical values can stand only once. About 79,000 compounds went through this panel and 15% of them were active in at least one assay; those are over-represented in the sample as a whole. Active and inactive are the calls of the source. No stated cut-off is given here; in the data, active means growth inhibition above about 70%; inactive means the rest.", "data": [{"assay": "NCI Yeast Anticancer Drug Screen. Data for the mlh1 rad18 strain (AID 175)", "conditions": "S. cerevisiae mlh1 rad18 strain growth inhibition; at 50.0 µM (retest, dose inferred, filed as 5.0); active compounds read high", "outline": "(§1)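 Compound-treated yeast growth, normalised to vehicle controls. Strain bears defined DNA repair mutations.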", "values": [{"smiles": "CC(=O)OC1=CC2=CCC3C(CCC4(C)C(C(C)=O)CCC34)C2(C)CC1", "note": "(stereo unspecified)", "growth inhibition": "-11% (inactive)"}, {"smiles": "CCCC/C=C1/CCC(CN(C)C)C1=O", "note": "(stereo unspecified)", "growth inhibition": "69% (inactive)"}, {"smiles": "CCN1CCC(O)(/C=C/c2ccccc2C)C(C(=O)/C=C/c2ccccc2C)C1", "note": "(stereo unspecified)", "growth inhibition": "93% (active)"}, {"smiles": "Cc1c(Cl)ccc2c(C(O)CNCc3ccccc3)cc(-c3ccc(Cl)cc3)nc12", "note": "(stereo unspecified)", "growth inhibition": "95% (active)"}, {"smiles": "COc1ccc(C2CC(c3c(O)ccc4ccccc34)=NN2)cc1OC", "note": "(stereo unspecified)", "growth inhibition": "97% (active)"}, {"smiles": "O=c1[nH]c2c([N+](=O)[O-])cc(Cl)cc2nc1/C=C(\\O)c1ccco1", "growth inhibition": "70% (active)"}, {"smiles": "NC1c2ccccc2-c2ccc([N+](=O)[O-])cc21", "note": "(stereo unspecified)", "growth inhibition": "38% (inactive)"}, {"smiles": "CN(C(=O)c1ccccc1)C1(COC(=O)c2ccccc2)CCCCC1", "growth inhibition": "6% (inactive)"}, {"smiles": "CCOC(=O)Nc1cc2c(cc1Br)-c1ccccc1C2O", "note": "(stereo unspecified)", "growth inhibition": "7% (inactive)"}, {"smiles": "O=C(/C=C(/Nc1ccccc1)C(=O)c1ccccc1)c1ccccc1", "growth inhibition": "91% (active)"}, {"smiles": "Nc1ccc2[nH]c3ccccc3c2c1", "growth inhibition": "29% (inactive)"}, {"smiles": "Clc1ccc([I+]c2cccs2)cc1", "growth inhibition": "98% (active)"}, {"smiles": "CCCCCCC(C)S(=O)(=O)c1ccc(C)cc1", "note": "(stereo unspecified)", "growth inhibition": "47% (inactive)"}, {"smiles": "COC(=O)/C(=C/C=C(c1ccccc1)c1ccccc1)N(C(C)=O)C(C)=O", "growth inhibition": "39% (inactive)"}, {"smiles": "Oc1ccc(Cc2cccc(Br)c2)c(O)c1", "growth inhibition": "99% (active)"}, {"smiles": "O=C(NNc1nc(-c2ccccc2)cs1)C(F)(F)F", "growth inhibition": "94% (active)"}, {"smiles": "Nc1nc(-c2ccc(Cl)cc2)cs1", "growth inhibition": "97% (active)"}, {"smiles": "Cc1cc(C)nc(CCSS(=O)(=O)O)c1", "growth inhibition": "6% (inactive)"}, {"smiles": "CC1(C)OC2C(COC(c3ccccc3)(c3ccccc3)c3ccccc3)OC(n3cnc4c(N)ncnc43)C2O1", "note": "(stereo unspecified)", "growth inhibition": "95% (active)"}, {"smiles": "Oc1ccc(N=Nc2ccccc2)c(O)c1.Oc1ccc(N=Nc2ccccc2)c(O)c1.[Cu]", "growth inhibition": "96% (active)"}, {"smiles": "COC(=O)/C=N/O", "growth inhibition": "-6% (inactive)"}, {"smiles": "C=CCCCCO/N=C/c1c2c(O)c3c(O)c(C)c4c(c3c1O)C(=O)C(C)(O/C=C/C(OC)C(C)C(OC(C)=O)C(C)C(O)C(C)C(O)C(C)/C=C/C=C(\\C)C(=O)N2)O4", "note": "(stereo unspecified)", "growth inhibition": "89% (active)"}, {"smiles": "O=C(N/C(=C\\c1ccc2c(c1)OCO2)c1nc2ccccc2s1)c1ccccc1", "growth inhibition": "97% (active)"}, {"smiles": "C=C1C[C@H](O)[C@H]2C(C[Se]c3ccccc3)C(=O)O[C@@H]2[C@H]2[C@H](C)C(O)C[C@@H]12", "note": "(stereo partly specified)", "growth inhibition": "32% (inactive)"}, {"smiles": "CC1=C(C(=O)Nc2ccccc2C)C(c2ccccc2F)C(C(=O)Nc2ccccc2C)=C(C)N1", "growth inhibition": "8% (inactive)"}, {"smiles": "COC(=O)CCC(NC(=S)N/N=C(\\C)c1cnc2ccccc2n1)C(=O)OC", "note": "(stereo unspecified)", "growth inhibition": "15% (inactive)"}, {"smiles": "CC(=O)Oc1c2c(c(OC(C)=O)c3c1n(C(C)=O)c1ccccc1n3C(C)=O)n(C(C)=O)c1ccccc1n2C(C)=O", "growth inhibition": "51% (inactive)"}, {"smiles": "CCOc1c(N=Nc2ccc(Cl)cc2)c(-c2ccccc2)nn1C(N)=S", "growth inhibition": "90% (active)"}, {"smiles": "CC(=O)N(C1=CC(=O)c2ccccc2C1=O)c1ccc(Cl)cc1", "growth inhibition": "98% (active)"}, {"smiles": "O=C(C1=Cc2ccccc2OC1)N1CCN(c2cccc(Cl)c2)CC1", "growth inhibition": "97% (active)"}, {"smiles": "Oc1c(Cl)ccc2cccnc12", "growth inhibition": "98% (active)"}, {"smiles": "COc1ccc2c(Cc3cc(Cl)ccc3O)cncc2c1O", "growth inhibition": "62% (inactive)"}, {"smiles": "CCCCCCCCCCCC1=NCC(C)N1", "note": "(stereo unspecified)", "growth inhibition": "15% (inactive)"}, {"smiles": "c1ccc2c(B(c3cccc4ccccc34)c3cccc4ccccc34)cccc2c1", "growth inhibition": "98% (active)"}, {"smiles": "CC(CCOP(=O)(O)OCCC(C)CC(C)(C)C)CC(C)(C)C", "note": "(stereo unspecified)", "growth inhibition": "19% (inactive)"}, {"smiles": "Cc1ccc(S(=O)(=O)Nn2c(S)c(C#N)c(-c3ccc([N+](=O)[O-])cc3)c(C#N)c2=O)cc1", "growth inhibition": "46% (inactive)"}, {"smiles": "COC1=C(/C(=N/Nc2ccc([N+](=O)[O-])cc2[N+](=O)[O-])c2ccccc2)COC1=O", "growth inhibition": "-6% (inactive)"}]}, {"assay": "NCI Yeast Anticancer Drug Screen. Data for the mlh1 rad18 strain (AID 175)", "conditions": "S. cerevisiae mlh1 rad18 strain growth inhibition; at 50.0 µM; active compounds read high", "outline": "as §1", "values": [{"smiles": "CC(=O)OC1=CC2=CCC3C(CCC4(C)C(C(C)=O)CCC34)C2(C)CC1", "note": "(stereo unspecified)", "growth inhibition": "11.3% (inactive)"}, {"smiles": "CC(=O)OCC(OC(C)=O)C(OC(C)=O)C(OC(C)=O)C(COC(C)=O)OC(C)=O", "note": "(stereo unspecified)", "growth inhibition": "-24.4% (inactive) and 7.9% (inactive) and 2.5% (inactive)"}, {"smiles": "CCCC/C=C1/CCC(CN(C)C)C1=O", "note": "(stereo unspecified)", "growth inhibition": "54.2% (inactive)"}, {"smiles": "CCN1CCC(O)(/C=C/c2ccccc2C)C(C(=O)/C=C/c2ccccc2C)C1", "note": "(stereo unspecified)", "growth inhibition": "99.5% (active)"}, {"smiles": "Cc1c(Cl)ccc2c(C(O)CNCc3ccccc3)cc(-c3ccc(Cl)cc3)nc12", "note": "(stereo unspecified)", "growth inhibition": "96.5% (active)"}, {"smiles": "COc1ccc(C2CC(c3c(O)ccc4ccccc34)=NN2)cc1OC", "note": "(stereo unspecified)", "growth inhibition": "89.7% (active)"}, {"smiles": "O=c1[nH]c2c([N+](=O)[O-])cc(Cl)cc2nc1/C=C(\\O)c1ccco1", "growth inhibition": "80% (active)"}, {"smiles": "NC1c2ccccc2-c2ccc([N+](=O)[O-])cc21", "note": "(stereo unspecified)", "growth inhibition": "39.9% (inactive)"}, {"smiles": "CN(C(=O)c1ccccc1)C1(COC(=O)c2ccccc2)CCCCC1", "growth inhibition": "9.9% (inactive)"}, {"smiles": "CCOC(=O)Nc1cc2c(cc1Br)-c1ccccc1C2O", "note": "(stereo unspecified)", "growth inhibition": "18.7% (inactive)"}, {"smiles": "O=C(/C=C(/Nc1ccccc1)C(=O)c1ccccc1)c1ccccc1", "growth inhibition": "37.7% (inactive)"}, {"smiles": "Nc1ccc2[nH]c3ccccc3c2c1", "growth inhibition": "16.8% (inactive)"}, {"smiles": "Clc1ccc([I+]c2cccs2)cc1", "growth inhibition": "99% (active)"}, {"smiles": "CCCCCCC(C)S(=O)(=O)c1ccc(C)cc1", "note": "(stereo unspecified)", "growth inhibition": "51.2% (inactive)"}, {"smiles": "COC(=O)/C(=C/C=C(c1ccccc1)c1ccccc1)N(C(C)=O)C(C)=O", "growth inhibition": "99.6% (active)"}, {"smiles": "Oc1ccc(Cc2cccc(Br)c2)c(O)c1", "growth inhibition": "99.2% (active)"}, {"smiles": "O=C(NNc1nc(-c2ccccc2)cs1)C(F)(F)F", "growth inhibition": "91.2% (active)"}, {"smiles": "Nc1nc(-c2ccc(Cl)cc2)cs1", "growth inhibition": "97.7% (active)"}, {"smiles": "Cc1cc(C)nc(CCSS(=O)(=O)O)c1", "growth inhibition": "5.85% (inactive)"}, {"smiles": "CC1(C)OC2C(COC(c3ccccc3)(c3ccccc3)c3ccccc3)OC(n3cnc4c(N)ncnc43)C2O1", "note": "(stereo unspecified)", "growth inhibition": "58.5% (inactive)"}, {"smiles": "Oc1ccc(N=Nc2ccccc2)c(O)c1.Oc1ccc(N=Nc2ccccc2)c(O)c1.[Cu]", "growth inhibition": "97.1% (active)"}, {"smiles": "COC(=O)/C=N/O", "growth inhibition": "36.3% (inactive)"}, {"smiles": "C=CCCCCO/N=C/c1c2c(O)c3c(O)c(C)c4c(c3c1O)C(=O)C(C)(O/C=C/C(OC)C(C)C(OC(C)=O)C(C)C(O)C(C)C(O)C(C)/C=C/C=C(\\C)C(=O)N2)O4", "note": "(stereo unspecified)", "growth inhibition": "85.3% (active)"}, {"smiles": "O=C(N/C(=C\\c1ccc2c(c1)OCO2)c1nc2ccccc2s1)c1ccccc1", "growth inhibition": "97.5% (active)"}, {"smiles": "C=C1C[C@H](O)[C@H]2C(C[Se]c3ccccc3)C(=O)O[C@@H]2[C@H]2[C@H](C)C(O)C[C@@H]12", "note": "(stereo partly specified)", "growth inhibition": "86.5% (active)"}, {"smiles": "CC1=C(C(=O)Nc2ccccc2C)C(c2ccccc2F)C(C(=O)Nc2ccccc2C)=C(C)N1", "growth inhibition": "47.7% (inactive)"}, {"smiles": "COC(=O)CCC(NC(=S)N/N=C(\\C)c1cnc2ccccc2n1)C(=O)OC", "note": "(stereo unspecified)", "growth inhibition": "31.4% (inactive)"}, {"smiles": "CC(=O)Oc1c2c(c(OC(C)=O)c3c1n(C(C)=O)c1ccccc1n3C(C)=O)n(C(C)=O)c1ccccc1n2C(C)=O", "growth inhibition": "69.7% (inactive)"}, {"smiles": "OCC(O)C(O)C(O)C(O)C(SCc1ccccc1)SCc1ccccc1", "note": "(stereo unspecified)", "growth inhibition": "10.1% (inactive) and 3.6% (inactive) and 10.6% (inactive)"}, {"smiles": "CCOc1c(N=Nc2ccc(Cl)cc2)c(-c2ccccc2)nn1C(N)=S", "growth inhibition": "93.1% (active)"}, {"smiles": "CC(=O)N(C1=CC(=O)c2ccccc2C1=O)c1ccc(Cl)cc1", "growth inhibition": "93.5% (active)"}, {"smiles": "O=C(C1=Cc2ccccc2OC1)N1CCN(c2cccc(Cl)c2)CC1", "growth inhibition": "71.2% (active)"}, {"smiles": "Oc1c(Cl)ccc2cccnc12", "growth inhibition": "91.7% (active)"}, {"smiles": "COc1ccc2c(Cc3cc(Cl)ccc3O)cncc2c1O", "growth inhibition": "82.3% (active)"}, {"smiles": "CCCCCCCCCCCC1=NCC(C)N1", "note": "(stereo unspecified)", "growth inhibition": "46% (inactive)"}, {"smiles": "c1ccc2c(B(c3cccc4ccccc34)c3cccc4ccccc34)cccc2c1", "growth inhibition": "97.4% (active)"}, {"smiles": "CC(CCOP(=O)(O)OCCC(C)CC(C)(C)C)CC(C)(C)C", "note": "(stereo unspecified)", "growth inhibition": "47.8% (inactive)"}, {"smiles": "Cc1ccc(S(=O)(=O)Nn2c(S)c(C#N)c(-c3ccc([N+](=O)[O-])cc3)c(C#N)c2=O)cc1", "growth inhibition": "59% (inactive)"}, {"smiles": "COC1=C(/C(=N/Nc2ccc([N+](=O)[O-])cc2[N+](=O)[O-])c2ccccc2)COC1=O", "growth inhibition": "4.9% (inactive)"}]}]}
